Screening results as filed in PubChem.
The list is not random: actives were taken first. Their share in the collection is about 3.8%.
HSF1 inh – HSF1 inhibition; 300,000 compounds, 0.77% hits; NIH3T3-HGL HSE-luciferase, MG132-induced, luminescence 8 h; active compounds read low; AID 2098; activity change, negative = inhibition, % at 7.5 µM (by protocol);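 active means more than half of replicate wells show activity change below -50%, luminescence cut by over half; inconclusive means some wells, but at most half, below -50%; inactive means no replicate well below -50%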;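 further: luciferase reports HSF-1 transcriptional activity via heat shock element; 0% = median of DMSO wells and -100% = zero luminescence signal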
esBAF inh – inhibitors of esBAF chromatin remodeling in mouse ES cells; Bmi1-luciferase knock-in reporter, 24 h; 100% = twice the neutral-well signal; reporter increase, % at 12.5 µM; 350,000 compounds, 2% hits; AID 602393; in the data active means activation above about 40%; inconclusive means no clear call, values can overlap the other calls;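 further: 0% = median of the plate's neutral control wells and 100% = double that signal; a rise in the Bmi1 reporter signal indicates esBAF inhibition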
HSF-1 act – increases HSF-1 driven luciferase reporter signal. NIH3T3-HGL HSF-1 luciferase reporter, MG132, 8 h; 100% = twice DMSO control signal. activation, % at 9 µM. 300,000 compounds, 1.7% hits. AID 504408;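 active means mean replicate activation of at least 50% with a set share of replicates each reaching 50%; inconclusive means only one of those two conditions met; inactive means mean below 50% and too few replicates reaching it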;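 further: 0% = median of the neutral control wells and 100% = twice that signal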
MITF act – MITF TRPM1 promoter activation in melanoma cells; SK-MEL-5 TRPM1-promoter luciferase, 24 h; % of positive control, neutral wells = 0; activation, % at 12.5 µM; 300,000 compounds, 0.75% hits; AID 588334;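 active means mean activation of at least 80% with every replicate also reaching 80%; inconclusive means mean reaches 80% but some replicate falls short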;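 further: 0% = neutral control wells and 100% = parthenolide positive control wells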
Wnt bcat act – activators of Wnt/beta-catenin signaling; Wnt/beta-catenin reporter cell assay, activator, plate reader; activation, % at 9.35 µM; 300,000 compounds, 1.2% hits; AID 743398; in the data active means activation above about 30%, passing the limit was not always enough; inconclusive means no clear call, values can overlap the other calls;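 further: 0% = neutral control wells and 100% = positive control wells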
* hit, by the source's call; ? = inconclusive; . = not tested or not shown; ! = not active in a repeat.

SMILES | HSF1 inh | esBAF inh | HSF-1 act | MITF act | Wnt bcat act
CCCC1C(C#N)=C(N)Oc2cc(C)n(C)c(=O)c21 (stereo not drawn) | 4 | -20 | 2 | . | .
C[C@@H]1CN([C@@H](C)CO)S(=O)(=O)c2ccc(C#C[C@@H](C)O)cc2O[C@@H]1CN(C)C(=O)Nc1ccccc1 | . | 2 | . | . | .
Fc1ccc(/C=C/c2nnc(-c3cccs3)o2)cc1 | 22 | . | 32 | 66 | 53*
CC(=O)Nc1ccc(SCC(=O)c2cc(C)n(Cc3cccs3)c2C)cc1 | -69* | -53 | -75 | -2 | -12
CO[C@@H]1CN(C)C(=O)c2cc(NC(=O)Nc3ccccc3)ccc2OC[C@H](C)N(C(=O)CC2CC2)C[C@@H]1C | . | 1 | . | . | .
O=C(O)c1ccc(N=Nc2c(O)[nH]c3cc(Cl)ccc23)cc1 | 6 | . | -3 | 64 | 53*
CCCCCCCC(=O)NNC(=O)Cc1ccccc1 | -8 | -13 | -6 | -9 | -3
Nc1nc(OCc2ccccc2)c2[nH]cnc2n1 | -1 | -4 | 2 | -17 | 3
COc1ccccc1NC(=O)Nc1ccc(C)cn1 | -5 | 14 | -1 | . | 11
COc1ccc(NC(=O)CCc2nnc3ccc(N4CCC(C)CC4)nn23)cc1OC | -71* | -3 | -78 | 2 | 3
C=CCn1c(-c2cc(-c3ccccc3)sc2N)n[nH]c1=S | 146 | . | 174* | . | 41*
O=C(Nc1ccccc1)Nc1ncc([N+](=O)[O-])s1 | 14 | -74 | 37 | 8 | 5
Cc1ccc(CNC(=O)CCn2cc(-c3ccc(C)cc3)nc2-c2ccncc2)cc1 | 1 | 0 | -11 | 5 | -1
Cc1c(Cc2ccccc2)sc(/N=C/c2c(O)ccc3ccccc23)c1C(N)=O | -58* | . | -55 | 0 | .
O=C(Nc1ccc2ccccc2c1)c1cccnc1 | 11 | 34 | 7 | 66 | .
Cc1cccc(NC(=O)c2cc3ccccc3oc2=O)c1 | 20 | -17 | 30 | 12 | 15
Cc1cc(C)n2nc(C(=O)N/N=C/c3ccccc3Cl)nc2n1 | -4 | 9 | 4 | 14 | 0
O=C(CC(F)(F)F)N1C[C@H]2[C@@H](c3ccccc31)[C@H](CO)N2C(=O)C1CC1 | . | 5 | . | . | .
O=C(C[C@@H]1C=C[C@@H](NC(=O)Nc2ccc(C(F)(F)F)cc2)[C@@H](CO)O1)NCCN1CCCC1 | . | -3 | . | . | .
O=C(NCc1ccc(C(=O)O)cc1)OCc1ccccc1 | -54* | . | -64 | 9 | 0
COc1ccc(S(=O)(=O)N(C)C[C@@H]2Oc3ccc(NC(=O)Cc4cn(C)c5ccccc45)cc3CC(=O)N([C@@H](C)CO)C[C@H]2C)cc1 | . | 11 | . | . | .
CCOC(=O)c1c(-c2ccccc2)n(C)c2ccc(O)cc12 | -57* | 6 | -55 | -7 | .
C[C@@H]1CCCCO[C@@H](CN(C)S(=O)(=O)c2cn(C)cn2)[C@@H](C)CN([C@@H](C)CO)C(=O)c2cc(NC(=O)Nc3ccc4c(c3)OCO4)ccc2O1 | . | 58* | . | . | .
C[C@@H]1CN([C@H](C)CO)C(=O)c2cc(C#CC3CCCC3)cnc2O[C@H]1CN(C)C(=O)Cc1ccccn1 | . | 0 | . | . | .
COc1cc(NS(=O)(=O)c2ccc(C)cc2)c2ncccc2c1 | -81* | -34 | -83 | . | .
SMILES | HSF1 inh | esBAF inh | HSF-1 act | MITF act | Wnt bcat act
CC(C)OC(=O)CSc1nnc(-c2ccc(Cl)cc2Cl)o1 | 48 | 1 | 75* | 9 | .
Cc1ccc(CNC(=O)CN(C2CCCCC2)S(C)(=O)=O)cc1 | -3 | -5 | 4 | -3 | .
O=C(N/N=C/c1c[nH]c2ccccc12)c1ccc2c(c1)OCCO2 | -43 | 51* | -49 | . | 2
c1ccc(-c2nc(-c3ccccn3)no2)cc1 | 11 | -68 | 11 | -53 | -12
COCC#Cc1ccc2c(c1)O[C@H](CN(C)S(=O)(=O)c1cccc(OC)c1)[C@@H](C)CN([C@H](C)CO)S2(=O)=O | . | 4 | . | . | .
C[C@H]1CN([C@@H](C)CO)C(=O)CCCn2cc(nn2)CO[C@@H]1CN(C)Cc1ccc2cccnc2c1 | . | -2 | . | . | .
C[C@@H]1CCCCO[C@@H](CN(C)S(C)(=O)=O)[C@@H](C)CN([C@H](C)CO)C(=O)c2cc(NC(=O)CCCN(C)C)ccc2O1 | . | 4 | . | . | .
COC(=O)c1ccc(CN2CCCC(CNC(=O)Cc3ccc(OC)cc3)C2)cc1 (stereo not drawn) | -8 | -9 | 12 | . | 36*
C#CCn1c(=NC(=O)c2cccs2)sc2cccc(OC)c21 | 16 | 54* | 4 | 2 | 13
Cc1cc(NC(=O)c2ccco2)ncc1NC(=O)Cc1ccccc1 | 8 | 45* | 26 | 59 | .
C[C@@H]1CCCCO[C@@H](CN(C)S(=O)(=O)c2ccccc2)[C@@H](C)CN([C@H](C)CO)C(=O)c2cc(NC(=O)c3ccncc3)ccc2O1 | . | -5 | . | . | .
O=C(c1ccc([N+](=O)[O-])o1)N1CCN(c2nc3c(F)cc(F)cc3s2)CC1 | 36 | -12 | 71* | -79 | 6
COc1ccc(-c2nc(-c3ccc(O)cc3O)cs2)cc1OC | 45 | 28 | 68* | 52 | 7
CCOC(=O)c1cnc(SC)nc1N | 0 | 2 | 5 | -8 | -1
CC[n+]1c(/C=C/c2cc([N+](=O)[O-])ccc2O)ccc2ccccc21 | -58* | 43* | -67 | . | -2
O=C(NC(Cc1nn[nH]n1)C(=O)OCc1ccccc1)OCc1ccccc1 (stereo not drawn) | . | -3 | . | . | 2
Nc1nc(CSC(=S)N2CCCCC2)nc(Nc2ccccc2)n1 | -81* | . | -85 | 50 | ?
CC(C)Cc1ccc(/C=C/C(=O)N2CCOCC2)cc1 | 25 | 52* | 50 | 103* | 17
CCC(=O)N[C@H]1CC[C@@H](CC(=O)NCCN2CCCCC2)O[C@@H]1CO | . | -6 | . | . | .
O=S(=O)(N[C@@H]1CC[C@H](CCn2cc(C3(O)CCCC3)nn2)O[C@H]1CO)c1ccccc1 | . | 1 | . | . | .
O=C(Cc1ccc(Br)cc1)N1CCN(c2ccccc2O)CC1 | 18 | 50* | 24 | 61 | 11
Cc1ccc([C@H]2C[C@H](O)[C@@H](n3cc(C4CC4)nn3)CN2Cc2cccs2)cc1 | . | 47* | . | . | 1
Cc1ccc(C(=O)COC(=O)c2cccc(O)c2)s1 | . | 62* | . | 54 | 40*
COc1ccc(S(=O)(=O)N(C)C[C@H]2Oc3c(NS(C)(=O)=O)cccc3C(=O)N([C@@H](C)CO)C[C@H]2C)cc1 | . | -1 | . | . | .
CNC[C@@H]1Oc2c(NC(=O)Nc3ccc(C(F)(F)F)cc3)cccc2C(=O)N([C@H](C)CO)C[C@H]1C | . | -5 | . | . | .
CC1CCCC(C)N1C(=O)c1cc(-c2ccc(Cl)c(Cl)c2)on1 (stereo not drawn) | 0 | 80* | 6 | 97* | .
CCc1ccc(OCC(=O)O/N=C(\N)c2ccncc2)c(Br)c1 | 30 | 95* | 42 | 103* | 31*
Oc1ccc(-c2csc(NCc3ccco3)n2)cc1 | 2 | 49* | 2 | . | -2
CN(C(=O)c1cc2c(=O)n3ccccc3nc2n1C)C1CCCCC1 | 19 | 11 | 21 | 69 | 37*
